Results taken from PubChem BioAssay AID1561 (National Center for Advancing Translational Sciences (NCATS), 2009).
A number with no mark means an inactive call. Calls follow the shape of the dose curve; as a rule, active = well fitted curve in the direction sought with a large enough effect; inactive = no such curve, though single readings can be large or run the other way.

Assay: Secondary Assay for lipid storage modulators. Cytotoxcity
Conditions: Drosophila S3 cells viability, CellTiter-Glo luminescence, 24 h; series mostly up to 46.1 µM; activity change, negative = cytotoxicity: at the top concentration
Text: NIH Molecular Libraries Probe Production Centers Network [MLPCN] NIH Chemical Genomics Center [NCGC] MLPCN Grant: TBA Assay Submitter (PI): Beller, Mathias; Max-Planck-Institut fur Biophysikalische Chemie, Germany. NCGC Assay Overview: Storing lipids as a reservoir for energy or the anabolism of elementary metabolites is a common feature of probably all cells and is conserved from bacteria to humans. The universal cellular lipid storage organelle is the so-called lipid storage droplet (LD). Although ubiquitous, LDs share a simple structure composed of a hydrophobic core that harbors the storage lipids, which is shielded by a droplet-specific phospholipid monolayer to which proteins are attached. The current model of LD biogenesis involves an incorporation of the lipid core into the membrane leaflets of the endoplasmic reticulum (ER) followed by a subsequent budding-like maturation of a LD, which ultimately pinches off. Once released, LD volume can increase by localized lipogenesis or fusion of existing droplet. Storage lipids are re-mobilized enzymatically by lipase activity. […]
Assay Protocol Summary: Cytotoxcity assay was performed with embryonic Drosophila S3 cells (Bloomington Drosophila Genomics Resource Center [DGRC]). […] Luminescence was detected on the Perkin Elmer ViewLux.

SMILES | activity change, negative = cytotoxicity [%]
COC(=O)c1ccccc1NC(=O)c1ccc(F)cc1 | -35.2
